ELG1 repair inh: inhibitors of ELG1-dependent DNA repair in HEK293T cells; HEK293T ELG1-luciferase reporter, luminescence, 16 h; DNA damage induced by 5-fluorouridine; Potency, µM (titrated, usually from 46.1 µM), inactives show at the highest dose activity change, negative = inhibition, usual class: inhibitors; 2.3% of 330,000 active; note: nearly all actives have a fitted effect of over 55% in size
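5-Fluorouridine DNA damage + compound/DMSO, 2,000 cells/well, 16 h, 37 °C/5% CO2. ONE-Glo, 30 min RT, luminescence. Readout = decrease in reporter signal.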
Gal4-VP16 FLuc: Gal4-VP16 reporter inhibition counter-screen. Drosophila S2 Gal4-VP16 UAS-luciferase, luminescence, 20 h. Potency, µM (series often up to 53.6 µM), for inactives: at the highest dose activity, negative = inhibition, usual class: inhibitors. 3.5% of 310,000 active. AID 2546;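 note: Gal4-VP16 expression switched on by copper sulfate through the metallothionein promoter; nearly all actives have a fitted effect of over 50% in size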
12-LOX inh: ALOX12 (human) lipoxygenase inhibition. purified 12hLO, xylenol orange hydroperoxide absorbance. Potency, µM (series often up to 108 µM), for the others: at the highest dose activity change, negative = inhibition, usual class: inhibitors. AID 1671190. 1.1% of 580,000 active
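Hydroperoxide product was detected by ferrous iron/xylenol orange as the 573 to 405 nm absorbance ratio. Arachidonic acid at 40 uM (final) was turned over for 30 min at room temperature by 150 nM human 12hLO, pH 7.0 Hepes buffer, after 15 min compound preincubation.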
DT40 TDP1 CPT: DT40-hTDP1 cell growth loss with CPT; chicken DT40 Tdp1-/-;hTDP1 cells + 20 nM CPT, ATP luminescence, 48 h; Potency, µM (titrated, usually from 46.2 µM), without a hit: at the top dose activity change, negative = growth inhibition, most hits filed as inhibitors; 12% of 420,000 active; AID 686979; note: nearly all actives have a fitted effect of over 55% in size
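Chicken DT40 Tdp1-/- cells stably complemented with human TDP1 were seeded at 400 cells/well in medium containing 20 nM camptothecin, exposed to pin-transferred compounds, and grown at 37 °C for at least 48 hr. Viability was read as ATP luminescence.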
RORgamma inh: inhibitors of mouse ROR gamma transcriptional activity; Drosophila S2 Gal4-RORgamma UAS-luciferase reporter, 20 h; Potency, µM (doses to about 53.6 µM), for inactives: top-dose activity change, negative = inhibition, actives largely listed as inhibitors; 5.4% of 310,000 active; AID 2551; note: nearly all actives have a fitted effect of over 60% in size
Target sequence (P51450 whole entry, looked up, the tested form may be a part): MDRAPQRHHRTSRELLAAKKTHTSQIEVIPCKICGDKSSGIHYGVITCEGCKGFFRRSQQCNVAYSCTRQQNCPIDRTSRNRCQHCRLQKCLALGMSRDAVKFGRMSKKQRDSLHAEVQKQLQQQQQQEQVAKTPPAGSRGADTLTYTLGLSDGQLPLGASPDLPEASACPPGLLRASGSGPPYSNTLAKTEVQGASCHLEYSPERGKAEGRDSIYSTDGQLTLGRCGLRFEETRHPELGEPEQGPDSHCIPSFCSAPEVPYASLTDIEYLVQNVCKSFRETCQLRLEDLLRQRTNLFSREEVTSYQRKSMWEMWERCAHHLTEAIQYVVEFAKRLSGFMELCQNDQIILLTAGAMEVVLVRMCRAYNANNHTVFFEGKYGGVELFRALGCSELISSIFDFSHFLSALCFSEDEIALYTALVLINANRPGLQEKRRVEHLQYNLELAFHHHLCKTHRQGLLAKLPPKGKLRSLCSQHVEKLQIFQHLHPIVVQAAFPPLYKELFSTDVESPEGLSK
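Luciferase reporter read in Schneider cells carrying Gal4-RORγ (mouse) and UAS-Photinus luciferase; cells given compound 1 h before 700 uM copper sulfate induction, then incubated 20 h at ambient temperature.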
TDP1 cell noCPT: qHTS for Inhibitors of human tyrosyl-DNA phosphodiesterase 1 (TDP1): qHTS in cells in absence of CPT | DT40 Tdp1-/- hTDP1 cells, no CPT, ATP luminescence, 48 h | Potency, µM (doses to about 46.2 µM), without a hit: at the top dose activity change, negative = growth inhibition, hits mostly inhibitors | 15% of 420,000 active; note: nearly all actives have a fitted effect of over 55% in size
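Cells were dispensed at 400 per well, compounds added by pin tool, plates incubated ≥48 hr at 37 °C, then CellTiter-Glo added for 30 min at room temperature before luminescence reading. Line: DT40 Tdp1-/- complemented with hTDP1; camptothecin omitted.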
Starred values were filed as active, the others as inactive; ? = inconclusive; / = no result shown; ! = repeats disagree; [ ] = another dose, or the depositor's remark. Hits are enriched below; roughly 15% of the tested compounds scored in any of these assays. Calls come from the whole dose curve; as a rule, active = well fitted curve in the direction sought with a large enough effect; inconclusive = small, poorly fitted or top-dose-only effect, or another doubt; inactive = no such curve, though single readings can be large; an effect the other way counts as inactive or inconclusive. % is set by controls: 0 for no effect and ±100 for the full control effect; potency is the fitted concentration of half-maximal effect.

SMILES	ELG1 repair inh	Gal4-VP16 FLuc	12-LOX inh	DT40 TDP1 CPT	RORgamma inh	TDP1 cell noCPT
CCOc1ccc(S(=O)(=O)NCCCN2CCOCC2)c2ccccc12	-9.7%	-5.8%	28.3%	-24.8%	-1.3%	-19.5%
Cc1ccc(CN2CCc3c(OCC(=O)Nc4cc(C)ccc4C)cccc3C2=O)cc1	23.1µM*	1.0%	/	/	?	/
Cc1ccc(C)c(NC(=S)N=Nc2c(O)n(C)c3ccc(S(=O)(=O)N4CCOCC4)cc23)c1	?	1.12µM*	-13.7%	4.11µM*	0.631µM*	2.91µM*
Fc1ccc(CNCc2cccc(OCc3ccccc3)c2)cc1	/	/	-3.7%	/	/	/
O=C(NCC1CCCO1)c1ccc(Oc2ccc([N+](=O)[O-])cc2Cl)cc1 (stereo not drawn)	?	-6.7%[10 µM]	-6.3%	-1.0%	?	10.8%
COC(=O)c1c(NC(=O)CCCOc2cccc(C)c2)sc2c1CCC2	/	/	?	-8.4%	/	-3.9%
CC(C)c1ccc(NC(=S)N2CCN(Cc3ccccc3)CC2)cc1	-0.1%	?	-5.2%	?	7.94µM*	25.9µM*
N#C/C(=C\c1ccc(-c2ccc(Cl)cc2Cl)o1)c1nc2ccccc2[nH]1	/	/	11.2µM*	/	/	/
CCCCN1C(SCC(=O)Nc2cccc(C(C)=O)c2)=NS(=O)(=O)c2ccccc21	/	/	-0.4%	/	/	/
CCOC(=O)Cc1csc(NC(=O)CSc2nnc(-c3ccc(C)cc3)o2)n1	2.6%	?	27.3%	4.4%	11.2µM*	-13.2%
Cc1cc(C(=O)COC(=O)c2cccnc2Cl)c(C)n1CC1CCCO1 (stereo not drawn)	?	-17.5%	?	23.1µM*	?	?
Cc1cc(=O)oc2cc(OCC(=O)NCCCn3ccnc3)ccc12	2.9%	-1.5%	?	18.0%	-1.3%	-7.9%
COc1cc2c(cc1OC)C1C/C(=N\O)C(CC(C)C)CN1CC2 (stereo not drawn)	-1.0%	1.9%	2.8%	?	18.0%	20.6µM*
O=S(=O)(Nc1ccccc1N1CCCCC1)c1ccc(Cl)s1	1.5%	-14.0%	0.0%[57.4 µM]	10.3µM*	-7.7%	8.2µM*
COc1ccccc1-c1c(C)nn2c(N3CCCCCC3)cc(C)nc12	23.1µM*	20µM*	-17.4%	16.4µM*	15.8µM*	18.4µM*
Cc1ccccc1N1CCN(c2nc(-c3cccnc3)nc3ccccc23)CC1	/	/	24.9%	/	/	/
CC(C)CCN1CCC(C2CCN(Cc3cccnc3)CC2)C1 (stereo not drawn)	/	/	121.8%	/	/	/
O=C(CC1CCN(C(=O)c2cccc(F)c2)C1)NCc1ccccc1 (stereo not drawn)	/	/	10.2%	/	/	/
Cc1ccc(N2CN(CCc3ccccc3)CNC2=S)cc1	-15.6%	12.6µM*	0.0%	-6.7%	5.01µM*	-23.6%
COc1ccc(NC(=O)CS(=O)(=O)c2cccc(Cl)c2)cc1	4.4%	1.7%	-0.3%	?	22.8%	23.1µM*
Cc1ccc(C)c(N2CCN(c3ccc4cc(S(=O)(=O)N5CCCCC5)ccc4n3)CC2)c1	?	-7.2%	?	?	-12.2%	?
CC(C)(C)Nc1nc(Oc2ccc(=O)n(-c3ccccc3)n2)nc(N2CCOCC2)n1	-20.9%	1.7%	0.0%	?	-10.0%	20.6µM*
CCOC(=O)c1cc(-c2ccccc2)n(CC(=O)Nc2ccc(CC)cc2)c1C	/	/	-15.2%	8.2µM*	/	16.4µM*
Cc1nc2ccn(Cc3ccccc3)c(=O)c2cc1C(=O)N1CCN(c2ccccc2)CC1	8.2µM*	-9.9%	-3.0%	-23.5%	-27.6%	-15.8%
Nc1nonc1-c1nc2ccccc2n1Cc1ccc(Cl)cc1	11.5%	-15.7%	?	9.6%	-19.3%	-18.1%
SMILES	ELG1 repair inh	Gal4-VP16 FLuc	12-LOX inh	DT40 TDP1 CPT	RORgamma inh	TDP1 cell noCPT
CCN1CCN(c2ccc(NC(=O)c3cccnc3)cc2Cl)CC1	7.2%	-4.7%	47.1%	-8.2%	9.5%	-22.7%
Cc1ccc(Cl)cc1NC(=O)C(C)n1nnc2sc3c(c2c1=O)CCCC3 (stereo not drawn)	/	/	-22.8%	25.9µM*	/	16.4µM*
COc1ccc(Nc2cc(C(=O)NCc3ccccc3)c3ccccc3n2)cc1	/	/	-28.6%	?	/	-26.3%
COc1ccc(CN([C@H](CO)CC(C)C)S(=O)(=O)N(Cc2ccccc2)[C@H](CO)CC(C)C)cc1	?	/	1.1%	?	/	23.1µM*
Cc1cccc(C(=O)Nc2ccc(C(=O)OCc3cc(=O)n4c(C)csc4n3)cc2)c1	/	/	?	?	/	16.4µM*
C[C@@H]1CN([C@@H](C)CO)C(=O)c2cccc(NS(=O)(=O)c3cccs3)c2O[C@H]1CN(C)Cc1ccc(C(F)(F)F)cc1	15.4%	/	0.9%	16.4µM*	/	?
Cn1c(=O)c2c(nc(NCc3ccco3)n2Cc2cccc(Br)c2)n(C)c1=O	/	/	-2.3%	/	/	/
Cc1ccc(NC2(c3nnnn3-c3ccccc3C)CCCC2)cc1	/	/	-28.9%	/	/	/
CC(C)Cn1c(N)c(C(=O)COC(=O)c2ccc(F)cc2)c(=O)n(C)c1=O	?	4.7%	-5.6%	?	?	?
O=S(=O)(Nc1ccccc1N1CCOCC1)c1ccccc1C(F)(F)F	-8.8%	/	-10.9%	?	/	18.4µM*
CN(C)CCCN(C(=O)c1ccc(C(=O)c2ccccc2)cc1)c1nc2ccc(F)cc2s1	?	-24.1%	?	?	7.1%	?
CC1=C(C(=O)OC2CCCCCC2)C(c2c(F)cccc2Cl)CC(=O)N1 (stereo not drawn)	/	/	-21.4%	?	/	16.4µM*
Cc1cccc(NC(=S)NCCN2CCOCC2)c1	17.7%	?	-24.0%	-4.9%	?	-1.6%
CCc1nc2c(OCC(=O)c3ccc(Cl)cc3Cl)cccn2c1N(C)C(=O)COc1ccccc1	/	/	-29.6%	?	/	?
CSc1ccc(-c2nc(CN(C)Cc3cnccn3)c(C)o2)cc1	/	/	39.6%	/	/	/
CC(C)COC(=O)c1ccc2c(c1O)C(=O)c1ccccc1C2=O	?	?	0.0%	?	-5.9%	23.1µM*
Cc1ccc(NC(=O)C(C)OC(=O)c2csc(NCc3ccccc3)n2)cc1 (stereo not drawn)	/	/	0.6%	/	/	/
Nc1nccnc1C(=O)NCCOc1ccccc1	/	/	2.4%	/	/	/
Cc1ccc(C(=O)NCc2coc(-c3cccs3)n2)cc1[N+](=O)[O-]	/	/	-4.0%	/	/	/
CCCCCCNC(=O)c1cccc2ncccc12	/	/	-34.2%	/	/	/
COc1ccc(-c2ccnc(-n3ncc(C(=O)NCc4cccnc4)c3C3CC3)n2)cc1F	/	/	0.4%	-8.9%[9.04 µM]	/	16.4µM*
COCCn1c(C)cc(C(=O)COC(=O)c2c(C)nn(Cc3ccccc3)c2C)c1C	?	1.5%	0.0%	-22.9%	43.8%	?
CN(C)c1ccc(CNC(=O)C2CCN(Cc3cc4ccccc4n3Cc3ccccc3)CC2)cc1	/	/	-29.9%	16.4µM*	/	13µM*
COc1ccc(NC(=O)c2noc3c2CC(C)CC3)c(OC)c1 (stereo not drawn)	/	/	-36.1%	/	/	/
CC1NC(=O)c2cc3ccccc3cc2-n2c1nc1ccc(F)cc1c2=O (stereo not drawn)	/	/	4.0%	17.6%	/	-5.7%

Screens: PubChem BioAssay, National Center for Advancing Translational Sciences (NCATS)
